These results are taken from PubChem BioAssay (NCATS).

Records with an inconclusive call do not appear. Active and inactive are the calls of the source. Calls follow the shape of the dose curve; as a rule, active = well fitted cell-killing curve with a large enough effect; inconclusive = small, poorly fitted or top-dose-only effect, or effect the other way; inactive = no such curve, though single readings can be large or run the other way.

Experiment [1] in a line: Quantitative High-Throughput drug screen in 47 multiple myeloma cell lines against the NCATS MIPE library collection: FR4_PLB cell viability assay (AID 1918924; also: nearly all actives have a fitted effect of over 35% in size). Put shortly: (§1)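 Luminescent ATP measurement with CellTiter-Glo gives viability, scaled between DMSO-only wells (100%) and media-only wells (0%). Cells, 500 per well, faced library compounds for 48 hours at 37C.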

A short description of experiment [2]: Quantitative High-Throughput drug screen in 47 multiple myeloma cell lines against the NCATS MIPE library collection: EJM_DSMZ cell viability assay (AID 1918926; also: nearly all actives have a fitted effect of over 30% in size). Put shortly: (§2)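 Myeloma cell lines, 500 cells per well, exposed to MIPE 4.0 library compounds for 48 h at 37C, 5% CO2. Viability from ATP by CellTiter-Glo luminescence; normalised to DMSO (100%) and media-only (0%) wells.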

A short description of experiment [3]: Quantitative High-Throughput drug screen in 47 multiple myeloma cell lines against the NCATS MIPE library collection: AMO1_DSMZ cell viability assay (AID 1918927; also: nearly all actives have a fitted effect of over 30% in size). Put shortly:
as §2

Experiment [4] can be described thus: Quantitative High-Throughput drug screen in 47 multiple myeloma cell lines against the NCATS MIPE library collection: ARP1_JJKsccF8 cell viability assay (AID 1918928; also: nearly all actives have a fitted effect of over 40% in size). In outline: (§3)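 Myeloma cells, 500 per well, were exposed to MIPE 4.0 drugs by pin transfer for 48 h at 37 °C, 5% CO2. Viability was read as ATP luminescence with CellTiter-Glo, normalised to DMSO-only (100%) and medium-only (0%) wells.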

The nature of experiment [5]: Quantitative High-Throughput drug screen in 47 multiple myeloma cell lines against the NCATS MIPE library collection: ARD_JJKsccE7 cell viability assay (AID 1918929). In outline:
as §2

Experiment [6] in a line: Quantitative High-Throughput drug screen in 47 multiple myeloma cell lines against the NCATS MIPE library collection: Karpas620_DSMZ cell viability assay (AID 1918959). Also: nearly all actives have a fitted effect of over 30% in size. Put shortly: as §1
The nature of experiment [7]: Quantitative High-Throughput drug screen in 47 multiple myeloma cell lines against the NCATS MIPE library collection: KMM1_JCRB cell viability assay (AID 1918960). Also: nearly all actives have a fitted effect of over 30% in size. In outline:
as §3

Experiment [8] is described as follows: Quantitative High-Throughput drug screen in 47 multiple myeloma cell lines against the NCATS MIPE library collection: Delta47_JCRB cell viability assay (AID 1918925; also: nearly all actives have a fitted effect of over 45% in size). In outline: as §2
Experiment [9] in a line: Quantitative High-Throughput drug screen in 47 multiple myeloma cell lines against the NCATS MIPE library collection: Karpas417_ECACC cell viability assay (AID 1918961). The conditions noted are these: Karpas417 myeloma viability, CellTiter-Glo ATP luminescence, 48 h; viability (% of DMSO): at 45.8 µM (top of the series). In outline:
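Steps: seed 500 cells per well; pin-transfer MIPE 4.0 library; incubate 48 h at 37C, 5% CO2, humidified; add CellTiter-Glo, 5 min room temperature; read luminescence.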
In general terms: Cellular ATP, detected with luciferase, serves as a proxy for viable cell number.
Potency is read from the fitted curve at half-maximal effect.

For the compound `NS(=O)(=O)c1cc2c(cc1Cl)NC(C(Cl)Cl)NS2(=O)=O` (centres undefined), the Potency entry in experiment [1], in experiment [2], in experiment [3], in experiment [4], in experiment [5] and in experiment [6] was “inactive” each time. Moreover, the Potency entry in [7] was “inactive”.
For `S=P(N1CC1)(N1CC1)N1CC1`, the Potency result in [1], in experiment [2], in experiment [4] and in experiment [6] was “inactive” throughout.
Consider `NC(=O)N1c2ccccc2CC(=O)c2ccccc21`, for which the Potency entry in experiment [1], in experiment [8], in [3], in experiment [5], in experiment [6] and in experiment [7] was “inactive” throughout.
With `CCCCS(=N)(=O)CCC(N)C(=O)O` (centres undefined), the Potency entry in [1], in experiment [8] and in [7] was “inactive” each time.
As to `CC(=O)[C@H]1CC[C@H]2[C@@H]3CC=C4C[C@@H](O)CC[C@]4(C)[C@H]3CC[C@]12C`, the Potency entry in experiment [1], in [8], in [3], in experiment [5], in [6] and in experiment [7] was “inactive” in each case.
Consider `N[C@@H](Cc1ccc(O)c(O)c1)C(=O)O`, for which the Potency result in [1], in [2], in [5], in [6] and in [7] was “inactive” in each case.
For the compound `CCC(=O)O[C@]1(C(=O)SCF)[C@H](C)C[C@H]2[C@@H]3C[C@H](F)C4=CC(=O)C=C[C@]4(C)[C@@]3(F)[C@@H](O)C[C@@]21C`, the Potency entry in [1], in experiment [8], in experiment [3], in experiment [4], in experiment [5] and in experiment [6] was “inactive” throughout. In addition, the Potency entry in [7] and in [9] was “inactive” in each case.
`CCN(CC)CCn1c(=O)c(Cc2ccc(OC)cc2)nc2ccccc21`: the Potency entry in experiment [1], in experiment [2], in experiment [3], in [4], in experiment [5] and in [6] was “inactive” throughout. The Potency entry in experiment [7] and in experiment [9] was “inactive” in each case.
For the compound `NC(=O)c1cccnc1`, the Potency result in experiment [1], in [2], in experiment [3], in experiment [4], in experiment [5] and in [6] was “inactive” each time. In addition, the Potency entry in experiment [7] and in [9] was “inactive” each time.
With `CC(=O)CC(c1ccccc1)c1c(O)c2ccccc2oc1=O` (centres undefined), the Potency entry in [1], in experiment [2], in experiment [4], in [5], in experiment [6] and in [7] was “inactive” each time.
`COc1cc2ncnc(Nc3cccc(Cl)c3)c2cc1OC`: the Potency in experiment [1] was 26.4 µM (active); in experiment [2], 0.0418 µM (active); in experiment [5], 23.5 µM (active); in experiment [7], 20.9 µM (active).
For the compound `Cn1nnc2c(C(N)=O)ncn2c1=O`, the Potency result in [1], in experiment [2], in experiment [5], in experiment [6] and in [7] was “inactive” each time.
As to `CCCOc1ccc(C(=O)OCCN(CC)CC)cc1N`, the Potency result in [1], in experiment [2], in experiment [3], in experiment [4], in experiment [6] and in experiment [7] was “inactive” throughout.
With `C#CCN[C@@H]1CCc2ccccc21`, the Potency entry in experiment [1], in experiment [8], in experiment [3], in [4], in experiment [5] and in experiment [6] was “inactive” throughout. The Potency entry in experiment [7] and in experiment [9] was “inactive” in each case.
As for `C[C@]12C=CC(=O)C=C1CC[C@@H]1[C@@H]2C(=O)C[C@@]2(C)[C@H]1CC[C@]2(O)C(=O)CO`, the Potency result in [1], in experiment [2], in experiment [3], in experiment [4], in experiment [6] and in experiment [7] was “inactive” in each case.
As to `COc1ccc2cc3[n+](cc2c1OC)CCc1cc2c(cc1-3)OCO2`, the Potency is 14.8 µM (active) in experiment [1]; 5.26 µM (active) in [8]; 6.62 µM (active) in experiment [4]; 5.9 µM (active) in [5]; 14.8 µM (active) in experiment [6]; 10.5 µM (active) in [7]. Moreover, the Potency in experiment [9] is 9.35 µM (active).
As to `CC(C)(C#N)c1cc(Cn2cncn2)cc(C(C)(C)C#N)c1`, the Potency entry in experiment [1], in experiment [2], in [5], in experiment [6] and in experiment [7] was “inactive” in each case.
For the compound `CN(CCOc1ccc(CC2SC(=O)NC2=O)cc1)c1ccccn1` (centres undefined), the Potency result in experiment [1], in [8], in experiment [3] and in experiment [7] was “inactive” each time. Moreover, the Potency in experiment [6] is 0.0019 µM (active).
Consider `CN1CCCC(n2nc(Cc3ccc(Cl)cc3)c3ccccc3c2=O)CC1` (centres undefined), for which the Potency was 23.5 µM (active) in [1] and 1.05 µM (active) in experiment [2].
As for `COc1nc(N)nc2c1ncn2[C@@H]1O[C@H](CO)[C@@H](O)[C@@H]1O`, the Potency entry in [1], in [8], in [3], in [6], in experiment [7] and in experiment [9] was “inactive” in each case.
Turning to `O=c1cc(O)c(Cl)c[nH]1`, the Potency result in [1], in experiment [8] and in experiment [4] was “inactive” throughout. Also, the Potency is 2.64 µM (active) in [3], 7.43 µM (active) in experiment [5] and 1.18 µM (active) in experiment [9].
For the compound `CCN[C@H]1C[C@H](C)S(=O)(=O)c2sc(S(N)(=O)=O)cc21`, the Potency entry in experiment [1], in experiment [8], in experiment [3], in [5], in [6] and in experiment [7] was “inactive” each time.
Regarding `CCn1cc(C(=O)O)c(=O)c2cc(F)c(N3CCNCC3)cc21`, the Potency entry in experiment [1], in experiment [8], in experiment [5], in experiment [6], in [7] and in experiment [9] was “inactive” throughout.
As to `CN(Cc1cc(Br)cc(Br)c1N)C1CCCCC1`, the Potency result in [1], in experiment [8], in [3], in experiment [5] and in [6] was “inactive” in each case.
Consider `CC1=C(C(=O)O)N2C(=O)[C@@H](NC(=O)C(N)c3ccccc3)[C@H]2SC1` (some centres undefined), for which the Potency result in experiment [1], in experiment [2], in experiment [4], in experiment [5], in experiment [6] and in experiment [7] was “inactive” in each case.
Consider `CS(=O)(=O)c1ccc([C@@H](O)[C@@H](CO)NC(=O)C(Cl)Cl)cc1`, for which the Potency result in experiment [1], in [2] and in [6] was “inactive” each time. In experiment [5], the Potency is 13.2 µM (active).
`CC(C)Cn1cnc2c(N)nc3ccccc3c21`: the Potency result in [1] and in experiment [6] was “inactive” each time. The Potency is 5.26 µM (active) in experiment [2], 4.18 µM (active) in experiment [3] and 5.9 µM (active) in experiment [5].
Regarding `OC(Cn1cncn1)(Cn1cncn1)c1ccc(F)cc1F`, the Potency entry in [1], in experiment [2], in experiment [4], in [5], in [6] and in [7] was “inactive” throughout.
As to `CC(C)(Sc1cc(C(C)(C)C)c(O)c(C(C)(C)C)c1)Sc1cc(C(C)(C)C)c(O)c(C(C)(C)C)c1`, the Potency result in experiment [1], in [4], in [6] and in [9] was “inactive” throughout. In addition, the Potency in experiment [8] was 5.26 µM (active).
